Data: PubChem BioAssay AID1159580 (chemical genetic matrix, 2015)
About 2,000 (36%) of roughly 5,500 compounds were called active. Another 18% or so got no clear call; they are omitted. Rule as the data show it: active = normalized growth mostly below about 0.91 (no sharp cut-off); inconclusive = no clear call, values can overlap the other calls; inactive = mostly above about 0.92. Some of the results follow.

Test: chemical genetic growth profiling, strain panel (AID 1159580);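 also: tested at 20 µM; growth read once vehicle control cultures reached saturation at 30 °C; 1 = growth at the plate median or of vehicle wells; lower values mean less growth of the strain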
Details: S. cerevisiae deletion strains, growth OD

Measured: normalized growth

CC(C)(O)[C@@H]1CC[C@](C)([C@H]2[C@@H](O)C[C@@]3(C)C4C[C@H](O[C@@H]5O[C@H](CO)[C@@H](O)[C@H](O)[C@H]5O)C5C(C)(C)[C@@H](O[C@@H]6OC[C@@H](O)[C@H](O)[C@H]6O)CC[C@@]56C[C@@]46CC[C@]23C)O1 (stereo not given in full)
inactive: locus YAL021C, strain ccr4, hits give low values 0.988 | locus YAL026C, strain drs2, hits give low values 0.986 | locus YAL030W, strain snc1, hits give low values 0.99 | locus YBL061C, strain skt5, hits give low values 0.999 | locus YBR009C, strain hhf1, hits give low values 1.01 | locus YBR023C, strain chs3, hits give low values 0.998 | locus YBR171W, strain sec66, hits give low values 0.989 | locus YBR231C, strain swc5, hits give low values 1 | locus YBR279W, strain paf1, hits give low values 0.991 | locus YCL011C, strain gbp2, hits give low values 0.995 | locus YCL016C, strain dcc1, hits give low values 1 | locus YCL061C, strain MRC1, hits give low values 1 | locus YCL069W, strain vba3, hits give low values 0.981 | locus YCR088W, strain abp1, hits give low values 0.986 | locus YDL005C, strain med2, hits give low values 0.977 | locus YDL040C, strain nat1, hits give low values 0.985 | locus YDR001C, strain nth1, hits give low values 0.991 | locus YDR069C, strain doa4, hits give low values 0.975 | locus YDR137W, strain rgp1, hits give low values 1.04 | locus YDR159W, strain sac3, hits give low values 0.966 | locus YDR195W, strain ref2 0.931 | locus YDR297W, strain sur2, hits give low values 1 | locus YDR334W, strain swr1, hits give low values 0.959 | locus YDR335W, strain msn5, hits give low values 0.986 | locus YDR392W, strain spt3, hits give low values 0.997 | locus YEL003W, strain gim4, hits give low values 0.991 | locus YEL037C, strain rad23, hits give low values 0.974 | locus YEL061C, strain CIN8 (second series), hits give low values 0.985 | locus YER015W, strain faa2, hits give low values 0.998 | locus YER016W, strain bim1, hits give low values 1 | locus YER111C, strain swi4, hits give low values 0.979 | locus YER155C, strain BEM2 (second series), hits give low values 1 | locus YFR010W, strain ubp6, hits give low values 0.989 | locus YGL167C, strain pmr1, hits give low values 0.979 | locus YGL173C, strain kem1, hits give low values 0.99 | locus YGL227W, strain vid30, hits give low values 0.999 | locus YGL240W, strain doc1, hits give low values 1 | locus YGL253W, strain hxk2, hits give low values 0.988 | locus YHR013C, strain ard1, hits give low values 0.976 | locus YHR027C, strain rpn1, hits give low values 0.998 | locus YHR030C, strain SLT2, hits give low values 0.954 | locus YHR079C, strain IRE1, hits give low values 0.96 | locus YHR142W, strain chs7, hits give low values 0.978 | locus YJL092W, strain hpr5, hits give low values 0.995 | locus YJL095W, strain BCK1 (second series), hits give low values 0.981 | locus YJL095W, strain BCK1, hits give low values 1.05 | locus YJL115W, strain asf1, hits give low values 0.978 | locus YJL129C, strain trk1, hits give low values 0.989 | locus YJL154C, strain vps35, hits give low values 0.972 | locus YJL164C, strain tpk1, hits give low values 1 | locus YJL166W, strain qcr8, hits give low values 0.987 | locus YJL187C, strain SWE1, hits give low values 0.993 | locus YJR066W, strain TOR1, hits give low values 0.92 | locus YKL160W, strain elf1, hits give low values 0.996 | locus YKR026C, strain gcn3, hits give low values 0.992 | locus YKR091W, strain srl3, hits give low values 0.993 | locus YLL001W, strain dnm1, hits give low values 1 | locus YLL026W, hits give low values 1 | locus YLL041C, strain sdh2, hits give low values 0.98 | locus YLR027C, strain aat2, hits give low values 1.02 | locus YLR113W, strain HOG1, hits give low values 1.1 | locus YLR221C, strain rsa3, hits give low values 1 | locus YLR258W, strain gsy2, hits give low values 0.979 | locus YLR262C, strain YPT6 (second series), hits give low values 0.998 | locus YLR320W, strain mms22, hits give low values 0.996 | locus YLR342W, strain FKS1, hits give low values 1 | locus YLR357W, strain rsc2, hits give low values 0.967 | locus YLR370C, strain arc18, hits give low values 0.986 | locus YLR384C, strain iki3, hits give low values 1 | locus YML120C, strain ndi1, hits give low values 0.98 | locus YMR058W, strain fet3, hits give low values 0.994 | locus YMR125W, strain sto1, hits give low values 0.984 | locus YMR129W, hits give low values 0.995 | locus YMR205C, strain PFK2, hits give low values 0.976 | locus YMR231W, strain pep5, hits give low values 0.991 | locus YNL071W, strain lat1, hits give low values 0.972 | locus YNL183C, strain NPR1, hits give low values 0.985 | locus YNL209W, strain ssb2, hits give low values 0.987 | locus YNL248C, strain rpa49, hits give low values 0.981 | locus YNL322C, strain KRE1 (second series), hits give low values 0.989 | locus YNR049C, strain mso1, hits give low values 0.994 | locus YOR001W, strain rrp6, hits give low values 0.972 | locus YOR070C, strain gyp1, hits give low values 1 | locus YOR080W, strain dia2, hits give low values 0.987 | locus YOR083W, strain WHI5, hits give low values 1 | locus YOR106W, strain vam3, hits give low values 0.99 | locus YOR231W, strain MKK1, hits give low values 0.95 | locus YOR265W, strain rbl2, hits give low values 0.993 | locus YOR270C, strain vph1, hits give low values 0.793 | locus YOR290C, strain snf2, hits give low values 1.01 | locus YPL051W, strain arl3, hits give low values 1.01 | locus YPL078C, strain atp4, hits give low values 0.975 | locus YPL106C, strain sse1, hits give low values 0.975 | locus YPL240C, strain hsp82, hits give low values 0.989 | locus YPL256C, strain CLN2, hits give low values 0.974
